Records with an inconclusive call do not appear. Calls of active or inactive are those of the source. Calls follow the shape of the dose curve; as a rule, active = well fitted curve in the direction sought with a large enough effect; inconclusive = small, poorly fitted or top-dose-only effect, or another doubt; inactive = no such curve, though single readings can be large or run the other way.
Assay: qHTS Assay for Rab9 Promoter Activators: Hit Validation Using Renilla Luciferase Read-Out; also: % of control where 0% means no effect
Details: Huh7 NPC1 promoter Renilla luciferase reporter, 24 h; series mostly up to 76.9 µM; activation (negative = inhibition): at the top concentration
Procedure, shortened: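 Hit validation in Huh7 NPC promoter-luciferase reporter line: compound treatment 24 h at 37 deg C, then luminescence measured after 10 min room-temperature incubation with […] reagent.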

Activation (negative = inhibition), inactive:
CCN(CC)S(=O)(=O)c1ccc(NCc2ccccn2)nc1 -1.71%
Cc1ccc(NC(=O)c2ncc(Cl)c(Cl)c2Cl)cc1C -49.1%
CN(C)/C=N/c1c(C#N)cnn1-c1nc2ccccc2s1 -3.73%
O=C(c1cccc(Oc2ccc([N+](=O)[O-])cc2)c1)N1CCOCC1 -8.02%
NC(=O)COC(=O)c1ccc2noc(-c3ccccc3)c2c1 -10.5%
Cc1ccc(N(O)C(=O)NCCCCNC(=O)N(O)c2ccc(C)cc2)cc1 1.58%
CC(Sc1nnc(C(F)(F)F)n1C)C(=O)Nc1ccc(S(N)(=O)=O)cc1 (centres undefined) -17.9%
COc1ccc(C2(CNC(=O)/C=C/c3ccco3)CCCC2)cc1OC 2.65%
N#CC/C(N)=N/NC(=O)CCCNc1ncc(C(F)(F)F)cc1Cl -4.96%
COc1ccccc1CNC(=O)COc1ccc(C)cc1 3.98%
Cc1nc(SCC(=O)NC(=O)NC(C)(C)C)nc(C)c1C 0.143%
O=C(O)C1=CC[C@@H](c2ccc(Cl)cc2)N(S(=O)(=O)c2ccc(Cl)cc2)[C@H]1c1ccccc1 1.45%
O=C(NCC1CCCO1)C(c1ccc(F)cc1)N(Cc1ccc2c(c1)OCO2)C(=O)c1ccc(CN2CCOCC2)o1 (centres undefined) -4.06%
COc1cccc(CNC(=O)CN(c2cc(C)cc(C)c2)S(=O)(=O)c2c(C)noc2C)c1 26.9%
O=C(CSc1nnc(-c2ccccn2)o1)Nc1ccccc1Cl -3.21%
O=C(CSc1nnc(-c2ccccc2)o1)Nc1ccccc1F 10.4%
CCCOP(=O)(c1ccc(N(C)C)cc1)C(O)c1cccnc1 (centres undefined) -3.35%
Cc1ccc2nc(NC(=O)CCn3cccc3)sc2c1 -34.5%
Nc1ccccc1C(=O)N/N=C1/C2CN3CCN(C2)CC1(Cc1ccccc1)C3 -14.9%
O=C(C[N+]1(CC#Cc2ccccc2)CCCCC1)c1ccccc1 5.82%
CC(=O)Nc1nnc(SCC(=O)NCCOc2ccccc2)s1 -12.5%
O=C(NCCSCc1c(F)cccc1Cl)c1ccc(CN2CCOCC2)cc1 -51.8%
O=C(O)CSc1nnc(-c2ccncc2)n1CCc1ccccc1 -6.59%
CC(=O)NC(CCCN1C(=O)c2ccccc2C1=O)c1nnn(C)n1 (centres undefined) 2.21%
COc1ccc(C(c2nnnn2CCc2ccccc2)N2CCN(C3CCCC3)CC2)cc1 (centres undefined) 0.128%
COC(=O)c1sccc1NC(=S)OC -7.79%
CCOc1cc(C(=O)N=c2sccn2C)ccc1OC(F)F 4.68%
Cc1ccc(C(=O)c2cncc(Br)c2)cc1 7.59%
CCOc1cc(C2C(C#N)=C(N)Oc3n[nH]c(C)c32)ccc1OCCN1CCOCC1 (centres undefined) 13.1%
CCC(=O)Nc1cc(-c2cc3ccccc3oc2=O)ccc1OC 3.28%
O=C(NNC(=O)C1COc2ccccc2O1)c1ccccc1O (centres undefined) -1.57%
CC1CCCN(C(=S)Nc2ccc(Nc3ccccc3)cc2)C1 (centres undefined) 11.8%
CCCCc1cc(=O)oc2cc(OCC(=O)N3CCOCC3)ccc12 -1.07%
CC(=O)NC(=S)Nc1ccc2oc(-c3cc(F)c(F)cc3Cl)nc2c1 0.138%
NNC(=O)c1cccc(S(=O)(=O)Nc2cc(Cl)ccc2Cl)c1 12.1%
Cc1ccc(NC(=O)Nc2cccc3ccccc23)cc1 -3.27%
NC(=O)C1(NC(=O)[C@@H]2CC3(CC(c4cccc(NC(=O)[C@@H]5CCC(=O)N5)c4)=NO3)CN2C(=O)c2ccccc2)CC1 (some centres undefined) 4.72%
COc1ccc(C(=O)OCC(=O)N2CCCC2=O)c(OC)c1 14.1%
COc1ccccc1NC(=S)NCc1ccc(Cl)cc1 1.13%

— PubChem BioAssay AID624117 (National Center for Advancing Translational Sciences (NCATS), 2012)
